The structures appear in SMILES notation. Compounds without any hit were thinned out: in the full panel of roughly 83,000, 20% have a hit.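 Growth was measured after 48 h exposure to one concentration of compound in 96-well plates. Values under 10 count as active.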 Unmarked numbers belong to inactive results. The source made the active and inactive calls.

Results on seven compounds are retold here after PubChem BioAssay (NCI).

Assay in all cases: NCI-60 one-dose screen, 48 h (100 = growth as untreated, 0 = no growth, -100 = all killed)
Common to all, as to settings: 10 µM

Assay [1] has as its system HCT-15 colon.
For assay [2], the system named is HT29 colon.
Assay [3] concerns SNB-75 CNS.
Assay [4] concerns SNB-19 CNS.
Assay [5] relates to U251 CNS.
Assay [6] has as its system PC-3 prostate.
The test system of assay [7] is SK-MEL-5 melanoma.
The subject of assay [8] is UACC-62 melanoma.
The test system of assay [9] is LOX IMVI melanoma.
In assay [10] the test system is SK-MEL-28 melanoma.
Assay [11] has as its system SK-MEL-2 melanoma.
The test system of assay [12] is EKVX NSCLC.
Assay [13] has as its system SN12C renal.
In assay [14] the test system is UO-31 renal.
In assay [15] the test system is TK-10 renal.
Assay [16] has as its system ACHN renal.
Assay [17] has as its system CAKI-1 renal.
Assay [18] deals with A498 renal.
For assay [19], the system named is MOLT-4 leukemia.
The test system of assay [20] is CCRF-CEM leukemia.

Take `CCOC(=O)C1NN(c2ccc(S(N)(=O)=O)cc2)c2nc3nc(-c4cccs4)cc(-c4cccs4)c3c(=O)n21` (centres undefined): the growth in assay [1] was 88.5%; in assay [2], 73.9%; in assay [3] it was 66.8%; in assay [4], 96.4%; in [5], 84.5%; in assay [6] it was 80%. In addition, the growth in assay [7] was 75.5%; in assay [8], 74.8%; in assay [9], 80.7%; in assay [10], 73.1%; in [11], 101%; in assay [12], 91.8%. Moreover, the growth in assay [13] is 90.2%; in [14], 82.9%; in [15], 100%; in [16], 64.9%; in assay [17], 59.1%; in assay [18], 120%. The growth in assay [19] is 78.7%.

For the compound `Nc1cc(-c2cccc(C(=O)NCc3ccc4c(c3)OCO4)c2)ccn1`, the growth in assay [1] was 95.8%; in [2], 111%; in [3] it was 86%; in [4] it was 95.2%; in assay [5], 92.2%; in assay [6], 103%. In addition, the growth in assay [7] was 91.7%; in assay [8], 93.4%; in assay [9], 89.5%; in assay [10], 103%; in assay [11] it was 105%; in assay [12] it was 76.8%. The growth is 104% in assay [13]; 71.9% in assay [14]; 103% in [15]; 97% in [16]; 92.3% in assay [17]; 106% in [18]. Also, the growth in assay [20] is 98.9%; in assay [19], 91.1%.

Take `COc1ccc(Nc2nc(N)n(Cc3cccc(Br)c3)n2)cc1`: the growth is 8.53% (active) in assay [1]; 31.9% in [2]; 11.7% in assay [3]; 18.6% in [4]; 24.7% in [5]; 13.1% in assay [6]. Besides, the growth is -93.3% (active) in assay [7]; 2.3% (active) in assay [8]; -67.3% (active) in assay [9]; 5.84% (active) in assay [10]; -35.7% (active) in [11]; 6.36% (active) in assay [12]. The growth is 14.7% in [13]; 0.264% (active) in [14]; 24.9% in [15]; 1.18% (active) in assay [16]; 8.17% (active) in assay [17]; -19.5% (active) in assay [18]. For the same compound, the values for the growth in assay [20] and in [19] were 10.2% and 9.01% (active), respectively.

Turning to `COc1ccc(-c2cc(-c3cc(C(=O)c4ccccc4)n4ccc(C)cc34)nc(N)c2C#N)cc1`, the growth was 78% in assay [1]; 75% in [2]; 91.5% in [3]; 45.1% in assay [4]; 45.4% in [5]; 63.5% in [6]. For the same compound, the growth in [7] is 67.7%; in [8], 64.6%; in assay [9], 51.3%; in assay [10], 87.6%; in assay [11], 84.8%; in assay [12], 81.2%. Also, the growth in assay [13] was 70%; in [14] it was 65%; in assay [15], 92.4%; in assay [16], 56.4%; in assay [17], 69.9%; in [18], 127%. Moreover, the growth is 98.3% in [20] and 93.8% in assay [19].

For the compound `COc1ccc([C@H]2C(C(=O)c3ccc(Cl)cc3)C3(N[C@@H]2c2ccccc2)C(=O)Nc2ccc(Br)cc23)cc1` (some centres undefined), the growth in [1] is 0.62% (active); in assay [2], -50.6% (active); in assay [3], 15.6%; in assay [4], 20.1%; in assay [5], -18% (active); in assay [6], 17.9%. The growth in assay [7] is 8.62% (active); in [8], -55.4% (active); in assay [9], -100% (active); in assay [10], 18.9%; in assay [11] it was -64.5% (active); in assay [12], 6.66% (active). Further, the growth in assay [13] was -81.3% (active); in assay [14] it was 0.589% (active); in assay [15], 9.79% (active); in assay [16] it was 0.391% (active); in [17], 2.8% (active); in assay [18] it was -7.09% (active). Further, the growth in assay [20] is 13.9%; in [19], 12.1%.

Turning to `O=C(CSc1nnc(-c2c[nH]c3ccccc23)n1-c1ccccc1)Nc1ccc(C(=O)/C=C/c2ccc(Br)cc2)cc1`, the growth in [1] was 68.1%; in assay [2] it was 86.6%; in [3] it was 86.6%; in assay [4], 77%; in assay [5] it was 81.6%; in [6], 66%. In addition, the growth in [7] was 90.5%; in [8], 66.4%; in assay [9] it was 81.6%; in assay [10], 94%; in [11], 101%; in assay [12], 67.4%. In addition, the growth was 89.5% in assay [13]; 52.9% in assay [14]; 97.7% in assay [15]; 78% in assay [16]; 76% in assay [17]; 106% in assay [18]. Besides, the growth in assay [20] was 90.9%; in assay [19], 57.1%.

Turning to `O=C1CCC(N2Cc3cc(NC(=O)COc4ccccc4)ccc3C2=O)C(=O)N1` (centres undefined), the growth was 25.4% in assay [1]; 79.5% in [2]; 46.4% in [3]; 66.7% in assay [4]; 86.8% in assay [5]; 37.7% in assay [6]. In addition, the growth was 74.2% in assay [7]; 84.4% in assay [8]; 108% in [9]; 95.9% in [10]; 98.3% in [11]; 78.6% in assay [12]. For the same compound, the growth in assay [13] is 73.6%; in [14], 28.5%; in assay [15] it was 66%; in assay [16] it was 91.9%; in [17], 92.3%; in assay [18], 75.1%. Moreover, the growth in assay [20] was 22.7%; in [19] it was 11.5%.
